Compound activity as filed in PubChem BioAssay.
The entries come from a sample that favours hits as a whole.
IL-1B inflam inh – inhibitors of inflammasome signaling (IL-1 beta secretion) | activity change, % at 57.5 µM | THP-1 LPS/ATP IL-1B secretion, AlphaLISA, 16 h; stronger effect = lower value | AID 743279 | hit rate 4.7% among 360,000; in the data active = activity change below about -50%; inconclusive = mostly about -30% to -49%
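Secreted IL-1B measured by AlphaLISA bead assay after 16 h compound exposure of THP-1 cells; compounds (final up to 57.5 uM) added 1 h before LPS (250 ng/mL) and ATP (1.25 mM) stimulation; lower signal means less secretion.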
TDP1 cell noCPT – qHTS for Inhibitors of human tyrosyl-DNA phosphodiesterase 1 (TDP1): qHTS in cells in absence of CPT; DT40 Tdp1-/- hTDP1 cells, no CPT, ATP luminescence, 48 h; Potency, µM (top dose mostly 46.2 µM), for the others: at the highest dose activity change, negative = growth inhibition, usual class: inhibitors; hit rate 15% among 420,000; AID 686978, 2013; also: potency is read from the fitted curve at half-maximal effect; nearly all actives have a fitted effect of over 55% in size
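Luminescent ATP content (CellTiter-Glo) served as the growth readout. Knockout chicken DT40 cells expressing human TDP1 were exposed to compounds without camptothecin for a minimum 48 hr at 37 °C.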
TDP1 cell CPT – growth inhibition of DT40 Tdp1-/-;hTDP1 cells with camptothecin (screen for TDP1 inhibitors) | Potency, µM (series often up to 46.2 µM), for the others: at the top dose activity change, negative = growth inhibition, actives largely listed as inhibitors | chicken DT40 Tdp1-/-;hTDP1 cells + 20 nM CPT, ATP luminescence, 48 h | hit rate 12% among 420,000 | AID 686979; also: potency is read from the fitted curve at half-maximal effect; nearly all actives have a fitted effect of over 55% in size
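Chicken DT40 Tdp1-/- cells complemented with human TDP1, 400 cells/well, exposed to compounds plus 20 nM camptothecin for at least 48 h at 37 C; viability read as ATP content by CellTiter-Glo luminescence.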
HT1080 IDH1KD tx – toxicity to HT-1080 IDH1 knockdown cells (counter line) | Potency, µM (series often up to 46.1 µM), for the others: at the highest dose activity, negative = toxicity, actives largely listed as cytotoxic | hit rate 2% among 360,000 | HT-1080 IDH1 knockdown viability, ATP luminescence, 48 h | AID 686971;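 also: potency is read from the fitted curve at half-maximal effect; 0% = DMSO wells and -100% = cell-free medium wells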
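Cytotoxicity counter-line: IDH1KD HT-1080, 48 h, CellTiter-Glo. Curves classed by r2, magnitude and activity.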
12-LOX inh – inhibitors of human 12S-lipoxygenase ALOX12; Potency, µM (top dose mostly 108 µM), for the others: top-dose activity change, negative = inhibition, most hits filed as inhibitors; purified 12hLO, xylenol orange hydroperoxide absorbance; hit rate 1.1% among 580,000; also: potency is read from the fitted curve at half-maximal effect
Target sequence (P18054 whole entry, looked up): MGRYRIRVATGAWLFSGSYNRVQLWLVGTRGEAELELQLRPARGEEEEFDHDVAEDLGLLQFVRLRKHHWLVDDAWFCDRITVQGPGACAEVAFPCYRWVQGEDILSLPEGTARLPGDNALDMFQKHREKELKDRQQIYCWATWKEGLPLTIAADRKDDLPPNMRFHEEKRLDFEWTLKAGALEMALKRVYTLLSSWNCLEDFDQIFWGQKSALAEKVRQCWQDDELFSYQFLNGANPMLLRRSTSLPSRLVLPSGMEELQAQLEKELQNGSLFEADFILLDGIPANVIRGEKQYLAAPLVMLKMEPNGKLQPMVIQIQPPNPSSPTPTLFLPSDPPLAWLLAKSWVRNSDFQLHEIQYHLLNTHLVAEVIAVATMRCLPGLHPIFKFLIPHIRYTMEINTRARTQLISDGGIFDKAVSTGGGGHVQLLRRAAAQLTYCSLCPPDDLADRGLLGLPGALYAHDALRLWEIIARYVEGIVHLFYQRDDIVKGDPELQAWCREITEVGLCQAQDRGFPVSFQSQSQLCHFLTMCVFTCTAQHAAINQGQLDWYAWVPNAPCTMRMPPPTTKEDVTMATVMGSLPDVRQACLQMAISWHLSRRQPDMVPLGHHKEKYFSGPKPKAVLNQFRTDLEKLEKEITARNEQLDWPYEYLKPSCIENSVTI
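Hydroperoxide product was detected by ferrous iron/xylenol orange as the 573 to 405 nm absorbance ratio. Arachidonic acid at 40 uM (final) was turned over for 30 min at room temperature by 150 nM human 12hLO, pH 7.0 Hepes buffer, after 15 min compound preincubation.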
HT1080NT lethal – kills 2HG-producing HT-1080-NT fibrosarcoma cells. Potency, µM (top dose mostly 46.1 µM), for the others: at the highest dose activity, negative = less viability, most hits filed as cytotoxic. HT-1080-NT fibrosarcoma viability, CellTiter-Glo ATP luminescence, 48 h. hit rate 1.6% among 360,000;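 also: NT is the 2HG producing partner of a matched IDH1 knockdown line; potency is read from the fitted curve at half-maximal effect; 0% = DMSO-treated cells and -100% = media-only wells without cells; nearly all actives have a fitted effect of over 55% in size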
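Fibrosarcoma NT cells, 750 per well in 5% FBS RPMI, were exposed to compound for 48 hours. Viability: CellTiter-Glo luminescence.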
* marks the source's active call; other numbers are inactive results; [ ] = another dose, or the depositor's remark. Unless noted, calls follow the shape of the dose curve; as a rule, active = well fitted curve in the direction sought with a large enough effect; inconclusive = small, poorly fitted or top-dose-only effect, or another doubt; inactive = no such curve, though single readings can be large; an effect the other way counts as inactive or inconclusive. Unless noted, % is scaled to controls: 0 for no effect and ±100 for the full control effect.

What do the screens show for `CN1[C@@H](CCC(=O)NCc2cccnc2)CNC(=O)[C@H]2NCC[C@H]21`?
12-LOX inh: 34%[176 µM]

How did COC1=C(C)C(=O)c2c(c(COC(N)=O)c3n2C[C@@H]2[C@@H]3N2C)C1=O (stereo partly drawn) do in these assays?
TDP1 cell noCPT: 0.025µM*; TDP1 cell CPT: 0.1µM*

Results for C#CCN1CCN(c2cccc(C)c2)CC1 ?
12-LOX inh: 10%

Results for O=C(C[C@@H]1CC[C@@H]2[C@H](COC[C@H](O)CN2Cc2cccc(C(F)(F)F)c2)O1)NCc1ccc(Cl)cc1 ?
IL-1B inflam inh: 9; TDP1 cell noCPT: 8.2µM*; TDP1 cell CPT: 12µM*; HT1080 IDH1KD tx: -27%; 12-LOX inh: inconclusive; HT1080NT lethal: -22%

What do the screens show for `CCCCSc1nc2c(cnn2-c2ccccc2)c(=O)n1N`?
IL-1B inflam inh: -51*; TDP1 cell noCPT: inconclusive; TDP1 cell CPT: -27%; HT1080 IDH1KD tx: -16%; 12-LOX inh: 7%; HT1080NT lethal: 1%

Results for Cc1ncc2c(n1)C[C@@H]1CC[C@H]2N1C(=O)Nc1ccc2c(c1)OCCO2 ?
12-LOX inh: 49%

Results for O=C1NCc2ccccc2CC12CCCCN2Cc1cccnc1 (stereo not drawn) ?
12-LOX inh: 2%[6.33 µM]

Results for COc1cccc(-n2c(=S)[nH]c3ccccc3c2=O)c1 ?
IL-1B inflam inh: 4; TDP1 cell noCPT: inconclusive; TDP1 cell CPT: -1%; HT1080 IDH1KD tx: -2%; 12-LOX inh: 3%; HT1080NT lethal: -6%

How did COc1ccc(C(=O)C2CCCN(CC3CCCCC3)C2)cc1OC (stereo not drawn) do in these assays?
IL-1B inflam inh: -11; TDP1 cell noCPT: inconclusive; TDP1 cell CPT: inconclusive; HT1080 IDH1KD tx: 8%; 12-LOX inh: inconclusive; HT1080NT lethal: 1%

Results for CC1=CC(O)C(O)C2(C)C1CC1OC(=O)C(O)C3C(C)C(O)C4(O)OCC13C42 (stereo not drawn) ?
IL-1B inflam inh: 38; TDP1 cell noCPT: -20%; TDP1 cell CPT: -23%; HT1080 IDH1KD tx: inconclusive; 12-LOX inh: 22%; HT1080NT lethal: -12%

What do the screens show for `Cc1ccc(-c2nc(CN3C(=O)CN=C(c4ccccc4)c4cc(Cl)ccc43)c(C)o2)cc1`?
TDP1 cell noCPT: inconclusive; TDP1 cell CPT: inconclusive; 12-LOX inh: 5%

Results for COc1ccc(-c2nc(CN3C(=O)CN=C(c4ccccc4)c4ccccc43)c(C)o2)cc1 ?
TDP1 cell noCPT: 18µM*; TDP1 cell CPT: inconclusive; 12-LOX inh: -15%

What do the screens show for `C[C@@H](Cc1ccccc1)NCCC(c1ccccc1)c1ccccc1`?
TDP1 cell noCPT: 6.4µM*; TDP1 cell CPT: inconclusive

How did Cc1cccc(-n2c(/C=C/c3ccccc3O)nc3ccccc3c2=O)c1 do in these assays?
TDP1 cell noCPT: inconclusive; TDP1 cell CPT: inconclusive; 12-LOX inh: -42%

Results for O=[S+]1([O-])NCC2(CCN(CC3CCCCC3)C2)Oc2ncccc21 (stereo not drawn) ?
12-LOX inh: 5%[6.33 µM]

What do the screens show for `COc1ccc(CCN(C)Cc2ccncc2)cc1OC`?
IL-1B inflam inh: 18; TDP1 cell noCPT: -17%; TDP1 cell CPT: -13%; HT1080 IDH1KD tx: 12%; 12-LOX inh: inconclusive; HT1080NT lethal: 18%

Results for Cc1nn(Cc2ccccc2Cl)c(C)c1C(=O)NC1CCCc2ccccc21 (stereo not drawn) ?
IL-1B inflam inh: 24; TDP1 cell noCPT: -9%; TDP1 cell CPT: -2%; HT1080 IDH1KD tx: 2%; 12-LOX inh: 4%; HT1080NT lethal: 0%

How did CC(=O)c1c(O)cc2c3c1OC(C)(C)C1CCC(C)(CC31)O2 (stereo not drawn) do in these assays?
IL-1B inflam inh: 2; TDP1 cell noCPT: 13µM*; TDP1 cell CPT: 21µM*; HT1080 IDH1KD tx: -4%; 12-LOX inh: 16%; HT1080NT lethal: -1%

How did COCCCn1c(N)c(C(=O)Nc2ccccc2)c2nc3ccccc3nc21 do in these assays?
IL-1B inflam inh: -76*; TDP1 cell noCPT: inconclusive; TDP1 cell CPT: 29µM*; HT1080 IDH1KD tx: inconclusive; 12-LOX inh: 0%; HT1080NT lethal: inconclusive

How did O=[N+]([O-])c1ccc(NCCNCCO)c2ncccc12 do in these assays?
12-LOX inh: 14%

Results for CCCCCC(=O)N[C@@H](c1ccccc1)[C@@H](O)C(=O)O[C@H]1C[C@@]2(O)[C@@H](OC(=O)c3ccccc3)C3[C@](C)(C(=O)[C@H](O)C(=C1C)C2(C)C)[C@@H](OC1OCC(O)C(O)C1O)C[C@H]1OC[C@@]31OC(C)=O (stereo partly drawn) ?
IL-1B inflam inh: 44; TDP1 cell noCPT: 0.58µM*; TDP1 cell CPT: 1.2µM*; HT1080 IDH1KD tx: 1.8µM*; 12-LOX inh: 18%; HT1080NT lethal: 2.6µM*

Results for CS(=O)(=O)NC[C@H]1C[C@@H]2CCN1C[C@@H]2CN1CCCCC1 ?
12-LOX inh: 23%[176 µM]

Results for COCC(C)N(C(=O)CCl)c1c(C)csc1C (stereo not drawn) ?
TDP1 cell noCPT: -17%; TDP1 cell CPT: 10%

Results for CCOC(=O)[C@]12Cc3cc(Cl)ccc3[C@H]1N(C)C(=O)c1ccccc12 ?
IL-1B inflam inh: -62*; TDP1 cell noCPT: inconclusive; TDP1 cell CPT: inconclusive; HT1080 IDH1KD tx: 1%; 12-LOX inh: -35%; HT1080NT lethal: 3%

How did Cn1c(NN=O)nc2ccccc21 do in these assays?
IL-1B inflam inh: 121; TDP1 cell noCPT: inconclusive; TDP1 cell CPT: inconclusive; HT1080 IDH1KD tx: 4.6µM*; 12-LOX inh: -1%; HT1080NT lethal: inconclusive

Results for CCOc1ccc(CCNC(=O)c2cc3c(-c4ccc(OC)c(OC)c4)nn(C)c3s2)cc1OCC ?
TDP1 cell noCPT: 3.7µM*; TDP1 cell CPT: 4.1µM*; 12-LOX inh: inconclusive

What do the screens show for `CN1CCCCCCN(Cc2ccccn2)[C@H]2CCC[C@H]2C1=O`?
12-LOX inh: inactive

Results for COc1ccccc1-n1c(-c2ccccc2Br)nc2ccccc2c1=O ?
IL-1B inflam inh: 1; TDP1 cell noCPT: 18µM*; TDP1 cell CPT: 23µM*; HT1080 IDH1KD tx: -2%; 12-LOX inh: 9%; HT1080NT lethal: -21%
